Data on 34 molecules can be found in ChEMBL document CHEMBL1961873, “Compounds: GSK PKIS; Assays: Nanosyn kinase panel” (2012).

One experiment addresses T1, Inhibitor of nuclear factor kappa-B kinase subunit epsilon (Homo sapiens) (UniProt Q14164).
T1 sequence (whole entry): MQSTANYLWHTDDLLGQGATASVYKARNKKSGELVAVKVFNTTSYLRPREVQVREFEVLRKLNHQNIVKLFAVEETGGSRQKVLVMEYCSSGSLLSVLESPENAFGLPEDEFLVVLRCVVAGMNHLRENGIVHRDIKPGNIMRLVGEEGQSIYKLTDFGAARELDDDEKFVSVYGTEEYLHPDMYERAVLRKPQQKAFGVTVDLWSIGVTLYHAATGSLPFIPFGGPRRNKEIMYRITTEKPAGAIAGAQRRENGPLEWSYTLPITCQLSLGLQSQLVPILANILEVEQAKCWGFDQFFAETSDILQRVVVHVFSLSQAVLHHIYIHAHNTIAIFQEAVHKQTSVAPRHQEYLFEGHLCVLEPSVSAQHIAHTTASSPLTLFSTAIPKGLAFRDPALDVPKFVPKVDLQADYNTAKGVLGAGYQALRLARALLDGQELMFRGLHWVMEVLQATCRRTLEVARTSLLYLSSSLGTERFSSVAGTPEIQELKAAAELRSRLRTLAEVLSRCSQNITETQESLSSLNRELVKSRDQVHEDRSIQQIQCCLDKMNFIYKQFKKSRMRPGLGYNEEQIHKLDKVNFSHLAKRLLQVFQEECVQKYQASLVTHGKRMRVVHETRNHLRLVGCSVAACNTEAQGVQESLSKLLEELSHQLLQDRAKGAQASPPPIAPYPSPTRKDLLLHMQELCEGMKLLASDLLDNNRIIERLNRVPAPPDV
The conditions noted are these: at 1 µM.
Consider `C/C(Nc1ccc(S(N)(=O)=O)cc1)=C1/C(=O)Nc2ccccc21`, for which the inhibition came to 2.23%.

On to `NC(=O)Cc1ccccc1Oc1nccc(-c2c(-c3ccc(F)cc3)ncn2C2CCNCC2)n1`, for which the inhibition was found to be 0.67%.

Take `c1ccc(Oc2ccc(Nc3ncc(-c4ccccc4)o3)cc2)cc1`: the inhibition worked out at 3.43%.

For `COc1ccc2cc(-c3c(-c4ccncc4)nc(-c4ccc(S(C)(=O)=O)cc4C)n3C)ccc2c1`, the inhibition stood at 7.25%.

As to `O=C(Nc1ccc(Oc2ccc3[nH]c(NC(=O)c4ccccc4)nc3c2)cc1)Nc1cc(C(F)(F)F)ccc1F`, the inhibition was 3.04%.

On to `COc1cc2ncn(-c3cc(OCCc4ccccc4)c(C(N)=O)s3)c2cc1OC`, for which the inhibition amounted to 2.69%.

Turning to `C[C@@H](Oc1cc(-n2cnc3ccc(OCC4CCN(C)CC4)cc32)sc1C(N)=O)c1ccccc1Cl`, the inhibition was determined as 7.27%.

Turning to `CS(=O)(=O)CCNCc1cc(-c2cc3c(Nc4ccc(OCc5cccc(F)c5)c(Cl)c4)ncnc3s2)cs1`, the inhibition amounted to 4.64%.

Take `COc1cccc(/C=N/Nc2ncnc3c2cnn3-c2cccc(OC)c2)c1`: the inhibition amounted to 6.73%.

As for `COc1ccc2cc(-c3c(-c4ccncc4)nc(-c4ccc([S+](C)[O-])cc4C)n3C)ccc2c1` (stereo not given), the inhibition was -2.02%.

For `O=C(Nc1n[nH]c2nc(-c3ccco3)ccc12)C1CC1`, the inhibition was -0.75%.

On to `Cc1ccc(C(=O)NC(C)C)cc1-c1ccc(C(=O)NCC2CC2)cc1`, for which the inhibition is -4.16%.

Consider `FC(F)(F)c1cccc(Nc2nccc(-c3cnn4nc(-c5ccccc5)ccc34)n2)c1`, for which the inhibition turned out to be 5.2%.

Consider `O=C(Nc1n[nH]c2cc(-c3cc(F)ccc3F)ccc12)C1CC1`, for which the inhibition turned out to be 6.78%.

Turning to `CN(c1ccc(NC(=O)Nc2c(Cl)cccc2Cl)cc1)c1ccnc(Nc2cccc(CS(C)(=O)=O)c2)n1`, the inhibition turned out to be 8.6%.

On to `COc1cc2ncn(-c3cc(OCc4ccccc4C(F)(F)F)c(C(C)=O)s3)c2cc1OC`, for which the inhibition turned out to be 4.7%.

For `COc1cc(Nc2ncc3c(C)nc(-c4cccc(Oc5ccccc5)c4)n3n2)cc(OC)c1OC`, the inhibition came out at 21.3%.

Regarding `CNC(=O)c1cncc(/C=C/c2c(C)cccc2C)c1`, the inhibition came to 0.54%.

With `NCc1ccc(-n2c(-c3nonc3N)nc3cnccc32)cc1`, the inhibition was 11.4%.

Turning to `O=C1Nc2ccc(I)cc2C1=Cc1cc(Br)c(O)c(Br)c1`, the inhibition is 3.78%.

Regarding `NS(=O)(=O)c1ccc(Nc2cc(-c3ccc(O)c(F)c3)n[nH]2)cc1`, the inhibition is -0.51%.

Consider `CN(C)c1ccc2c(c1)/C(=C/Nc1ccc(S(N)(=O)=O)cc1)C(=O)N2`, for which the inhibition came to 23.1%.

Take `Fc1ccc(-c2ncn(C3CCNCC3)c2-c2ccnc(Oc3ccc(F)c(F)c3)n2)cc1`: the inhibition turned out to be 4.67%.

Turning to `N#Cc1ccc(Oc2nccc(-c3c(-c4ccc(F)cc4)ncn3C3CCNCC3)n2)cc1`, the inhibition turned out to be 5.32%.

As to `COc1cc(C)c(N(C)C(=O)CN(C)C)cc1Nc1nc(Nc2cccc(F)c2C(N)=O)c2cc[nH]c2n1`, the inhibition turned out to be 0.91%.

In the case of `COc1cc2ncn(-c3cc(OCc4cccs4)c(C(N)=O)s3)c2cc1OC`, the inhibition worked out at 7.71%.

Regarding `CCc1cccc(CC)c1/C=C/c1cncc(C(=O)NC)c1`, the inhibition turned out to be 3.78%.

As to `COc1ccc(C2=C(N3CCc4ccccc43)C(=O)NC2=O)cc1`, the inhibition turned out to be 19.1%.

In the case of `Fc1ccc(-c2c(-c3ccncc3)nc3n2CCS3)cc1`, the inhibition stood at 5.11%.

For `CCS(=O)(=O)c1ccc(OC)c(Nc2ncc(-c3ccccc3Cl)o2)c1`, the inhibition is 2.16%.

In the case of `CN(C)CCOc1ccc(-c2cc(-c3ccc4c(c3)CCC4=NO)c(-c3ccncc3)o2)cc1`, the inhibition came out at 0%.

The target of a further experiment is T2, Serine/threonine-protein kinase Nek1 (Homo sapiens) (UniProt Q96PY6).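 Note: mean percent inhibition of NEK1 kinase, from the GSK PKIS (published kinase inhibitor set) screening panel.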
T2 sequence (whole entry): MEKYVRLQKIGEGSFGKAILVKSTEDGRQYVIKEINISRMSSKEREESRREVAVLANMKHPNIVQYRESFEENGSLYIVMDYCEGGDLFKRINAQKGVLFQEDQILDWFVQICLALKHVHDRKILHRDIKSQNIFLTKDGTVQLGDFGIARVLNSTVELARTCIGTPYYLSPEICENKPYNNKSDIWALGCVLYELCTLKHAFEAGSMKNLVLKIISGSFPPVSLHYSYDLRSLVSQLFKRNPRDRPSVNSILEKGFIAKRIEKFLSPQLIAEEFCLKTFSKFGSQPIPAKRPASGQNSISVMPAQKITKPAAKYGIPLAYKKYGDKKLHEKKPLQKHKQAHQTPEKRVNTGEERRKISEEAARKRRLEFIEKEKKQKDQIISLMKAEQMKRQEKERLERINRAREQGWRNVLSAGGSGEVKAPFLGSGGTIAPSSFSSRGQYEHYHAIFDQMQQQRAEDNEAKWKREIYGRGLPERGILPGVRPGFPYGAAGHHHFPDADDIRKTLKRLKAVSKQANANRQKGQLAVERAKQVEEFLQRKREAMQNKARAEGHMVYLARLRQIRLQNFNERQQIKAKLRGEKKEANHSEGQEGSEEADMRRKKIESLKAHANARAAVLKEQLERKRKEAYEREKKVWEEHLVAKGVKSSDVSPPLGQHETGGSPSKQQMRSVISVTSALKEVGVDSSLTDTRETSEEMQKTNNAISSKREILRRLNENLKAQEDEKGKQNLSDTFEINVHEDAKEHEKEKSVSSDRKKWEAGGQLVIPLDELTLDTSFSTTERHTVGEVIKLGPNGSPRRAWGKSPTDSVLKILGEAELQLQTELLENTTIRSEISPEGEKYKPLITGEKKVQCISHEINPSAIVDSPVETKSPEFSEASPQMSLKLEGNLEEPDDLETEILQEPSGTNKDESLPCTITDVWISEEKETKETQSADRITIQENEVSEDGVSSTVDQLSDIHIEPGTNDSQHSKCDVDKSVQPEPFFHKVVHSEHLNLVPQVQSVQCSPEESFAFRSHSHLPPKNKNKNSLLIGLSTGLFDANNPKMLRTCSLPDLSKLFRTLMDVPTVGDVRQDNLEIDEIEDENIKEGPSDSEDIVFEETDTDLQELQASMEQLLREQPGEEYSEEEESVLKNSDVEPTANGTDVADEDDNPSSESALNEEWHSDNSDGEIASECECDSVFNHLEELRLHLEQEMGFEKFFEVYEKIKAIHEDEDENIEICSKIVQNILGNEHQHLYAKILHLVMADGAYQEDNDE
The conditions noted are these: at 0.1 µM.
As for `C/C(Nc1ccc(S(N)(=O)=O)cc1)=C1/C(=O)Nc2ccccc21`, the inhibition was -0.12%.

Take `NC(=O)Cc1ccccc1Oc1nccc(-c2c(-c3ccc(F)cc3)ncn2C2CCNCC2)n1`: the inhibition turned out to be 1.64%.

As for `Fc1ccc(-c2ncn(CCCN3CCOCC3)c2-c2ccncc2)cc1`, the inhibition worked out at 0.93%.

With `c1ccc(Oc2ccc(Nc3ncc(-c4ccccc4)o3)cc2)cc1`, the inhibition stood at 0.18%.

For the molecule `COc1ccc2cc(-c3c(-c4ccncc4)nc(-c4ccc(S(C)(=O)=O)cc4C)n3C)ccc2c1`, the inhibition was 3.37%.

As to `O=C(NCC1CC1)c1ccc(-c2cccc(C(=O)NC3CC3)c2)cc1`, the inhibition came to 1.66%.

For `O=C(Nc1ccc(Oc2ccc3[nH]c(NC(=O)c4ccccc4)nc3c2)cc1)Nc1cc(C(F)(F)F)ccc1F`, the inhibition was found to be 1.92%.

As for `COc1cc2ncn(-c3cc(OCCc4ccccc4)c(C(N)=O)s3)c2cc1OC`, the inhibition was determined as 1.71%.

For `C[C@@H](Oc1cc(-n2cnc3ccc(OCC4CCN(C)CC4)cc32)sc1C(N)=O)c1ccccc1Cl`, the inhibition worked out at 17.6%.

`CS(=O)(=O)CCNCc1cc(-c2cc3c(Nc4ccc(OCc5cccc(F)c5)c(Cl)c4)ncnc3s2)cs1`: the inhibition came out at 3.08%.

On to `CCc1nccc2c1nc(-c1nonc1N)n2CC`, for which the inhibition came out at 0.36%.

Take `COc1cccc(/C=N/Nc2ncnc3c2cnn3-c2cccc(OC)c2)c1`: the inhibition worked out at 1.81%.

For `COc1ccc2cc(-c3c(-c4ccncc4)nc(-c4ccc([S+](C)[O-])cc4C)n3C)ccc2c1` (stereo not given), the inhibition was 0.36%.

Regarding `O=C(Nc1n[nH]c2nc(-c3ccco3)ccc12)C1CC1`, the inhibition came to 1.33%.

For `Cc1ccc(C(=O)NC(C)C)cc1-c1ccc(C(=O)NCC2CC2)cc1`, the inhibition is -1.29%.

As to `FC(F)(F)c1cccc(Nc2nccc(-c3cnn4nc(-c5ccccc5)ccc34)n2)c1`, the inhibition amounted to 2.32%.

With `O=C(Nc1n[nH]c2cc(-c3cc(F)ccc3F)ccc12)C1CC1`, the inhibition turned out to be 1.23%.

Turning to `CN(c1ccc(NC(=O)Nc2c(Cl)cccc2Cl)cc1)c1ccnc(Nc2cccc(CS(C)(=O)=O)c2)n1`, the inhibition was 1.38%.

Take `COc1cc2ncn(-c3cc(OCc4ccccc4C(F)(F)F)c(C(C)=O)s3)c2cc1OC`: the inhibition worked out at 2.21%.

Regarding `COc1cc(Nc2ncc3c(C)nc(-c4cccc(Oc5ccccc5)c4)n3n2)cc(OC)c1OC`, the inhibition is 2.64%.

Consider `CNC(=O)c1cncc(/C=C/c2c(C)cccc2C)c1`, for which the inhibition was -0.56%.

With `NCc1ccc(-n2c(-c3nonc3N)nc3cnccc32)cc1`, the inhibition came to 3.18%.

Take `O=C1Nc2ccc(I)cc2C1=Cc1cc(Br)c(O)c(Br)c1`: the inhibition stood at 2.45%.

Consider `NS(=O)(=O)c1ccc(Nc2cc(-c3ccc(O)c(F)c3)n[nH]2)cc1`, for which the inhibition is -0.93%.

In the case of `CN(C)c1ccc2c(c1)/C(=C/Nc1ccc(S(N)(=O)=O)cc1)C(=O)N2`, the inhibition came out at 1.42%.

Take `Fc1ccc(-c2ncn(C3CCNCC3)c2-c2ccnc(Oc3ccc(F)c(F)c3)n2)cc1`: the inhibition was determined as 2.19%.

On to `N#Cc1ccc(Oc2nccc(-c3c(-c4ccc(F)cc4)ncn3C3CCNCC3)n2)cc1`, for which the inhibition was found to be 2.19%.

With `COc1cc(C)c(N(C)C(=O)CN(C)C)cc1Nc1nc(Nc2cccc(F)c2C(N)=O)c2cc[nH]c2n1`, the inhibition came to 1.9%.

For the molecule `COc1cc2ncn(-c3cc(OCc4cccs4)c(C(N)=O)s3)c2cc1OC`, the inhibition came out at 3.32%.

Take `CCc1cccc(CC)c1/C=C/c1cncc(C(=O)NC)c1`: the inhibition was 1.27%.

Take `COc1ccc(C2=C(N3CCc4ccccc43)C(=O)NC2=O)cc1`: the inhibition was 2.77%.

On to `Fc1ccc(-c2c(-c3ccncc3)nc3n2CCS3)cc1`, for which the inhibition was determined as 2.32%.

For the molecule `CCS(=O)(=O)c1ccc(OC)c(Nc2ncc(-c3ccccc3Cl)o2)c1`, the inhibition came to 0.72%.

For `CN(C)CCOc1ccc(-c2cc(-c3ccc4c(c3)CCC4=NO)c(-c3ccncc3)o2)cc1`, the inhibition was found to be 0.25%.
